Measurements as given in PubChem BioAssay (NCI).
About 79,000 compounds went through this panel and 15% of them were active in at least one assay; those are over-represented in the sample as a whole. The source made the active and inactive calls. Rule as the data show it: active = growth inhibition above about 70%; inactive = the rest.

Assays:
[1] = NCI Yeast Anticancer Drug Screen. Data for the rad52 strain (AID 147);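 also: 0% = growth of vehicle-treated control cultures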; conditions: S. cerevisiae rad52 mutant growth inhibition, hits give high values
Summary of the method: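 Here a repair-compromised yeast strain receives each compound; its growth is then quantified and normalised to vehicle-only controls.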

[2] = NCI Yeast Anticancer Drug Screen. Data for the wt1 strain (AID 149);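 also: 0% = growth of vehicle-treated wt1 cultures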; conditions: S. cerevisiae wt1 strain (SPY 50644) growth inhibition, hits give high values
Summary of the method: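 Growth inhibition read against vehicle controls after compound exposure of the wt1 yeast strain.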

[3] = NCI Yeast Anticancer Drug Screen. Data for the rad50EPP+ strain (AID 151);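 also: 0% = growth of vehicle-treated control cultures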; conditions: S. cerevisiae rad50 mutant strain, hits give high values
Summary of the method: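 Read-out is yeast growth inhibition relative to vehicle; cells used were the rad50EPP+ strain.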

[4] = NCI Yeast Anticancer Drug Screen. Data for the rad50 strain (AID 155);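 also: 0% = growth of vehicle-only cultures of the same strain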; conditions: S. cerevisiae rad50 strain growth inhibition, hits give high values
Summary of the method: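 Readout: growth inhibition relative to vehicle-treated cultures. Compound exposure was carried out in a genetically defined yeast strain deficient in DNA damage repair.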

[5] = NCI Yeast Anticancer Drug Screen. Data for the mec2-1 strain (AID 157); conditions: S. cerevisiae mec2-1 strain, hits give high values
Summary of the method: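 Using mec2-1 yeast: add compound, measure growth, express inhibition versus vehicle-treated cultures.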

[6] = NCI Yeast Anticancer Drug Screen. Data for the rad14 strain (AID 159);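 also: 0% = growth of vehicle-treated control cultures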; conditions: S. cerevisiae rad14 strain growth inhibition, hits give high values
Summary of the method: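 Growth inhibition vs vehicle controls; genetically altered yeast strain (DNA damage repair defect) treated with test compounds.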

[7] = NCI Yeast Anticancer Drug Screen. Data for the sgs1 mgt1 strain (AID 161);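 also: 0% = growth of cultures given vehicle only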; conditions: S. cerevisiae sgs1 mgt1 strain, hits give high values
Summary of the method: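 Yeast cells carrying a defined DNA-repair defect were exposed to test compounds. Growth inhibition was measured relative to vehicle-treated controls.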

[8] = NCI Yeast Anticancer Drug Screen. Data for the CLN2oe strain (AID 163);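 also: 0% = growth of vehicle-only control cultures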; conditions: S. cerevisiae CLN2oe strain, hits give high values
Summary of the method: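 Whole-cell yeast growth assay. A strain engineered for altered cell-cycle control received compound, and inhibition relative to vehicle-treated cultures was recorded.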

[9] = NCI Yeast Anticancer Drug Screen. Data for the cln2 rad14 strain (AID 165);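 also: 0% = growth equal to vehicle treated cultures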; conditions: S. cerevisiae cln2 rad14 strain, hits give high values
Summary of the method: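 Yeast strain cln2 rad14, bearing defects in cell cycle control and DNA repair, serves as the test system; values reflect growth inhibition compared with vehicle.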

[10] = NCI Yeast Anticancer Drug Screen. Data for the bub3 strain (AID 167); conditions: S. cerevisiae bub3 mutant strain, hits give high values
Summary of the method: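 Readout: yeast growth inhibition, expressed relative to vehicle-only wells. The test organism is a mutant strain from a panel with lesions in DNA repair or checkpoint genes.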

[11] = NCI Yeast Anticancer Drug Screen. Data for the wt2 strain (AID 169);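 also: 0% = growth of vehicle-treated yeast cultures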; conditions: S. cerevisiae wt2 strain growth inhibition, hits give high values
Summary of the method: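 Treated yeast vs. vehicle-treated yeast: growth inhibition determined.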

[12] = NCI Yeast Anticancer Drug Screen. Data for the mlh1 strain (AID 171);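 also: 0% = growth of vehicle-treated control cultures of the same strain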; conditions: S. cerevisiae mlh1 strain growth inhibition, hits give high values
Summary of the method: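 A yeast strain with a defined genetic lesion serves as the test organism. Cultures receive compound or vehicle, and growth is measured.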

[13] = NCI Yeast Anticancer Drug Screen. Data for the sgs1 strain (AID 173);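 also: 0% = growth of vehicle-only control cultures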; conditions: S. cerevisiae sgs1 mutant, hits give high values
Summary of the method: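 A genetically defined yeast mutant is incubated with the test compound, and its growth is compared to that of the same strain given vehicle.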

[14] = NCI Yeast Anticancer Drug Screen. Data for the mlh1 rad18 strain (AID 175); conditions: S. cerevisiae mlh1 rad18 strain growth inhibition, hits give high values
Summary of the method: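 Steps: expose repair-defective yeast to compound; measure growth; express inhibition against vehicle-treated controls.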

[15] = NCI Yeast Anticancer Drug Screen. Data for the rad18 strain (AID 177); conditions: S. cerevisiae rad18 mutant growth inhibition, hits give high values
Summary of the method: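 Measured value is growth inhibition of a yeast strain bearing a DNA repair alteration, referenced to vehicle-treated cells.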

[16] = at 5.0 µM (retest, dose inferred, filed as 0.5)
[17] = at 50.0 µM (retest, dose inferred, filed as 5.0)

Measured: growth inhibition

N#C/C(=C\c1ccccc1)c1ccccc1F
active: [4]; [17] 89% | [7]; [17] 90% | [10]; [17] 88% | [14]; [17] 96%
inactive: [1]; at 1.2 µM -1% | [1]; at 3.7 µM -3% | [1]; at 11.0 µM -2% | [1]; at 33.0 µM -1% | [1]; at 100.0 µM 3% | [2]; at 1.2 µM 1% | [2]; at 3.7 µM 1% | [2]; at 11.0 µM 2% | [2]; at 33.0 µM 1% | [2]; at 100.0 µM 1% | [3]; at 1.2 µM 2% | [3]; at 3.7 µM 2% | [3]; at 11.0 µM 9% | [3]; at 33.0 µM 16% | [3]; at 100.0 µM 21% | [4]; at 1.2 µM -4% | [4]; at 3.7 µM 3% | [4]; [16] 6% | [4]; at 11.0 µM -2% | [4]; at 33.0 µM 2% | [4]; at 50.0 µM 44.1% | [4]; at 100.0 µM 10% | [5]; at 1.2 µM 2% | [5]; at 3.7 µM 0% | [5]; [16] -11% | [5]; at 11.0 µM 4% | [5]; at 33.0 µM -4% | [5]; [17] 69% | [5]; at 50.0 µM 41.7% | [5]; at 100.0 µM -4% | [6]; at 1.2 µM -2% | [6]; at 3.7 µM -1% | [6]; at 11.0 µM 1% | [6]; at 33.0 µM 1% | [6]; at 100.0 µM 5% | [7]; [16] -8% | [7]; at 50.0 µM 45.9% | [8]; at 1.2 µM 13% | [8]; at 3.7 µM 9% | [8]; at 11.0 µM 11% | [8]; at 33.0 µM 14% | [8]; at 100.0 µM 8% | [9]; [16] -10% | [9]; [17] 17% | [9]; at 50.0 µM 6.15% | [10]; at 1.2 µM -31% | [10]; at 3.7 µM -21% | [10]; [16] -17% | [10]; at 11.0 µM -6% | [10]; at 33.0 µM -10% | [10]; at 50.0 µM 34.9% | [10]; at 100.0 µM -7% | [11]; at 1.2 µM -3% | [11]; at 3.7 µM -2% | [11]; at 11.0 µM -1% | [11]; at 33.0 µM -1% | [11]; at 100.0 µM 4% | [12]; at 1.2 µM -1% | [12]; at 3.7 µM 2% | [12]; at 11.0 µM 0% | [12]; at 33.0 µM -6% | [12]; at 100.0 µM 10% | [13]; at 1.2 µM -1% | [13]; at 3.7 µM -1% | [13]; at 11.0 µM 1% | [13]; at 33.0 µM 1% | [13]; at 100.0 µM 2% | [14]; [16] 22% | [14]; at 50.0 µM 67% | [15]; at 1.2 µM -2% | [15]; at 3.7 µM -5% | [15]; at 11.0 µM -7% | [15]; at 33.0 µM -14% | [15]; at 100.0 µM -15%
